This is a sample that favours compounds with a hit; in the whole collection about 9.4% have one here.
FLuc modulator = inhibits or activates purified firefly luciferase, miR-21 counter-screen; P08659; 360,000 compounds, 6.9% hits; purified FLuc, Km substrates, luminescence inhibition; Potency, µM (series often up to 57.5 µM), without a hit: at the highest dose activity change, negative = inhibition, usual class: inhibitors; AID 588342;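 also: plate controls were vehicle for no effect and reference inhibitor for full effect; nearly all actives have a fitted effect of over 55% in size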
Target sequence (P08659 whole entry, looked up): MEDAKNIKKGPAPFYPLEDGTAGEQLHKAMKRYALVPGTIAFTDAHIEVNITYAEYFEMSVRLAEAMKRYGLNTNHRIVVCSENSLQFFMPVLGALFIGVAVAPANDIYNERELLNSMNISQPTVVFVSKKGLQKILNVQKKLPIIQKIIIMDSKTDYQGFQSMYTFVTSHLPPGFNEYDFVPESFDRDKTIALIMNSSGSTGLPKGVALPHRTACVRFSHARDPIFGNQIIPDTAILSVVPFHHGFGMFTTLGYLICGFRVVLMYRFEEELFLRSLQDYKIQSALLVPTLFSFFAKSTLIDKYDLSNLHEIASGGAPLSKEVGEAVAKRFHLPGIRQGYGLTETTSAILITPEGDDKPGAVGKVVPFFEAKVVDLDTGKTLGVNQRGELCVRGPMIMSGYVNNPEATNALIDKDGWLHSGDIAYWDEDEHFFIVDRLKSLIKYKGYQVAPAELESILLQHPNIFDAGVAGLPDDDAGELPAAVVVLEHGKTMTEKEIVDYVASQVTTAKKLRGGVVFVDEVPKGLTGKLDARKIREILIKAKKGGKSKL
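Biochemical qHTS of compounds, final roughly 60 µM downward over six points, against 10 nM purified firefly luciferase using Km concentrations of substrates (10 uM D-luciferin, 10 uM ATP) in Tris acetate pH 7.5 buffer; luminescence output.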
NPC1 prom act = activates the NPC1 promoter. Potency, µM (highest dose often 9.22 µM), inactives show top-dose activation, hits mostly activators. 320,000 compounds, 2.4% hits. Huh7 NPC1 promoter luciferase reporter, 24 h; also: % of control where 0% means no effect; nearly all actives have a fitted effect of over 60% in size
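In 1536-well qHTS, Huh7 cells harboring an NPC1 promoter–luciferase construct received compound for 24 h; activation was quantified by luminescence following luciferase reagent addition.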
ELG1 repair inh = ELG1-dependent DNA repair inhibition; AID 504467; Potency, µM (titrated, usually from 46.1 µM), for the others: at the top dose activity change, negative = inhibition, usual class: inhibitors; 330,000 compounds, 2.3% hits; HEK293T ELG1-luciferase reporter, luminescence, 16 h; DNA damage induced by 5-fluorouridine; also: % is scaled to controls: 0 for no effect and ±100 for the full control effect; nearly all actives have a fitted effect of over 55% in size
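Quantitative HTS, concentration-response format. 2,000 cells/well co-treated with 5-fluorouridine and compound, 16 hr in 5% CO2 at 37 °C; ONE-Glo luminescence read after 30 min.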
ELG1 genotoxic = inducers of genotoxicity in HEK293T ELG1-luciferase cells. HEK293T ELG1-luciferase reporter, luminescence, 16 h. Potency, µM (top dose mostly 46 µM), for inactives: top-dose activity change, positive = activation, most hits filed as activators. 330,000 compounds, 1.3% hits; also: % of control where 0% means no effect; nearly all actives have a fitted effect of over 60% in size
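HEK293T cells expressing luciferase-tagged ELG1 were exposed to compound or DMSO vehicle for 16 hr at 37 °C and 5% CO2. Luciferase activity was then measured with ONE-Glo after 30 min at room temperature.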
Rab9 promoter act = activates the Rab9 promoter; AID 485297; Potency, µM (series often up to 9.22 µM), inactives show at the highest dose activation, negative = inhibition, usual class: activators; Huh7 Rab9 promoter-luciferase reporter, luminescence, 24 h; 320,000 compounds, 2.8% hits; also: % of control where 0% means no effect; nearly all actives have a fitted effect of over 60% in size
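Cells were plated at 1500 per well in reduced-serum medium with 10% FBS and left 2 h. Compound in DMSO was then added for 24 h at 37 °C. Reporter signal was read by luminescence after 10 min with luciferase detection reagent.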
SMN2 splice up = increases expression of the SMN2 splice variant | HEK293 SMN2-luciferase splicing reporter, luminescence, 30-36 h | Potency, µM (doses to about 46.1 µM), inactives show at the top dose activity change, positive = activation, actives largely listed as activators | AID 1458 | 210,000 compounds, 2.8% hits; also: % of control where 0% means no effect; nearly all actives have a fitted effect of over 55% in size
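qHTS luciferase splicing reporter: luminescence rises when SMN2 exon 7 is included in transfected HEK293 cells. Compound exposure lasted 30-36 h at 37C, with 4.5 mM final sodium butyrate as control, followed by a ONE-Glo read.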
Active calls of the source: *; ? = inconclusive; . = not tested or not shown; [ ] = dose if it differs, or a comment. Calls follow the shape of the dose curve; as a rule, active = well fitted curve in the direction sought with a large enough effect; inconclusive = small, poorly fitted or top-dose-only effect, or another doubt; inactive = no such curve, though single readings can be large; an effect the other way counts as inactive or inconclusive. Potency is read from the fitted curve at half-maximal effect.

SMILES	FLuc modulator	NPC1 prom act	ELG1 repair inh	ELG1 genotoxic	Rab9 promoter act	SMN2 splice up
CNC(=O)COC(=O)c1cc2c(s1)CCCC2	-16.6%	-2.3%	6.6%	9.5%	4.9%	9.4%
O=C(Nc1ccc(Br)cc1)N1CCCCC1	15.1µM*	?	?	13.7%	?	?
Cc1ccc(/C=N/NC(=O)c2cccs2)cc1[N+](=O)[O-]	7.57µM*	?	?	9.1%	?	?
CCCOc1cccc(C(=O)Nc2ccc(-c3cc4ccccc4oc3=O)c(C)c2)c1	?	.	.	.	.	-21.1%
Cc1nn(C)c(C(=O)Nc2ccc(S(=O)(=O)NC34CC5CC(CC(C5)C3)C4)cc2)c1Br	-17.2%	1.41µM*	?	5.8%	1.58µM*	1µM*
COc1ccc(C(=O)/C=C(\C)Nc2ccc3c(c2)OCO3)cc1	4.78µM*	3.16µM*	?	?	2.24µM*	?
CCCCn1cc(S(=O)(=O)c2ccc(C)c(C)c2)c(=O)c2cc(F)c(N(CC)CC)cc21	-9.8%	.	.	.	.	.
Clc1ccc(OCc2nc3ccccc3n2Cc2ccccc2)c(Cl)c1	6.01µM*	.	.	.	.	3.8%
O=C(c1ccco1)N1N=C(c2ccc(Cl)cc2)CC1c1ccco1 (centres undefined)	?	-1.5%	-19.6%	-2.0%	-1.4%	.
COc1ccc(OC)c(N/C(C)=C/C(=O)c2ccncc2)c1	1.6%	-5.5%	?	-11.0%	6.0%	.
COC(=O)CC(=O)CSc1nc2cc(C(=O)NCC(C)C)ccc2c(=O)n1CCc1ccccc1	-2.7%	.	.	.	.	.
COc1cccc(CNS(=O)(=O)c2ccc(-c3cc(C(F)(F)F)on3)s2)c1	7.8%	.	.	.	.	.
O=C(NNC1=Nc2ccccc2SC1)c1ccc(F)cc1	-4.4%	0.7%	9.2µM*	-8.6%	-13.5%	.
Cc1c(NC(=O)Nc2ccc3c(c2)OCO3)cccc1[N+](=O)[O-]	?	3.16µM*	?	14.1%	?	.
Cc1cccc(-c2cc3nc4c(c(NCc5ccco5)n3n2)CCCC4)c1	10.7µM*	?	?	7.7%	3.16µM*	23.7%
O=C(Nc1ccc2nc(-c3ccccc3)[nH]c2c1)c1cccs1	5.36µM*	19.6%	?	?	?	-22.7%
COc1ccc(NC(=O)CSC2=Nc3ccccc3N=C(c3ccc(F)cc3)C2)cc1OC	-2.4%	.	.	.	.	.
Cc1ccc(NC(=O)N(Cc2c[nH]c3ccccc23)C2CCCCCC2)cc1C	-8.4%	.	.	.	.	-13.2%
COc1ccc(O)c(/C=C(\C#N)C(=O)Nc2cccnc2)c1	4.78µM*	8.3%	?	?	21.5%	5.2%
O=c1c(-c2cc(F)cc(F)c2)nc2cnc(N3CCNCC3)nc2n1CCc1ccccc1	.	.	.	.	.	-1.3%
CC#CCN1c2ccccc2[C@]23C[C@@H](C(=O)OC)N(S(=O)(=O)c4ccc([N+](=O)[O-])cc4)C2=NC(C(=O)OC)=C(C(=O)OC)[C@H]13	.	.	.	.	.	-8.3%[9.22 µM]
O=C(O)c1ccc2c(c1)C(=O)N([C@@H](Cc1ccc(O)cc1)C(=O)O)C2=O	0.1%	-1.4%	.	.	-1.2%	.
CCn1cc(S(=O)(=O)c2ccc(C)cc2)c(=O)c2cc(F)c(N3CCCCCC3)cc21	4.3%	.	.	.	.	.
NC(=O)c1ccc(-c2ncc(-c3ccccc3)o2)cc1	2.13µM*	0.282µM*	?	0.184µM*	?	0.501µM*
COc1cccc(N2CCN(S(=O)(=O)c3ccc(-c4ccno4)cc3OC)CC2)c1	-1.5%	.	.	.	.	.
SMILES	FLuc modulator	NPC1 prom act	ELG1 repair inh	ELG1 genotoxic	Rab9 promoter act	SMN2 splice up
Cc1nc2cc(NC(=O)NC(C)(C)C)ccc2n1C	?	13.6%	?	9.4%	12.6%	.
Cc1ccc2c(c1)N(CCCC(=O)NCc1cccc(F)c1)C(=O)CO2	-12.9%	.	.	.	.	3.2%
O=C(COC(=O)c1ccccc1-n1cnnn1)c1ccc(Br)cc1	5.36µM*	-2.9%	?	18.3µM*	-1.3%	.
CN(C)C(=O)CSc1nnc(C23CC4CC(CC(C4)C2)C3)o1	?	?	?	9.2µM*	3.16µM*	?
COc1cccc(C(=O)O/N=C(\N)c2ccc([N+](=O)[O-])cc2)c1OC	10.7µM*	?	?	?	10.2%[1.84 µM]	?
O=C(Nc1ccccc1C(=O)NCCc1ccccc1)c1ccco1	?	?	?	5.5%	27.8%	15.2%
O=C(OCC(=O)c1c[nH]c2ccccc12)c1ccco1	9.53µM*	7.0%	?	16.4µM*	7.8%	0.8%
CN(C)/C=N/NC(=O)c1ccc(Cl)cc1	-0.3%	0.7%	6.0%	-0.1%	-3.9%	13.7%
Cn1nc(-c2ccc(C(=O)Nc3ccc(F)cc3)cc2)c2ccccc2c1=O	-0.8%	-7.0%	7.3µM*	0.5%	-7.8%	-36.6%
Cc1c(Cl)cccc1NC(=O)c1cnc2sc(N3CCOCC3)nn2c1=O	-4.9%	.	.	.	.	.
CC(=O)Oc1oc(-c2ccccc2)nc1C=Nc1ccc(N(C)C)cc1	2.2%	0.0%	-14.7%	-6.1%	-0.1%	.
Fc1ccc(-c2cc3nc4c(c(N5CCOCC5)n3n2)CCCC4)cc1	21.3µM*	-1.6%	-18.6%	-2.5%	-2.1%	-15.7%
COc1cccc(CS(=O)(=O)c2nnnn2-c2ccc(F)cc2Br)c1	.	.	.	.	.	1.5%
CC1CCN(C(=O)Cn2cc(SCC(=O)NCc3ccc(F)cc3)c3ccccc32)CC1	-10.8%	.	.	.	.	.
COc1ccc2oc(C(=O)Nc3ccc(C)cn3)c(C)c2c1	1.9µM*	2.51µM*	?	5.8µM*	3.16µM*	.
NNC(=O)COc1ccc(-c2nccc(-c3ccc(F)cc3)n2)cc1	?	-14.0%	3.9%	7.4%	-11.1%	.
Cc1ccccc1CN1C(=O)c2ccccc2S(=O)c2ccc(C(=O)NCc3ccco3)cc21 (centres undefined)	1.7%	.	.	.	.	10.9%
Cc1cccc(CCn2c(=O)c3ccccc3n(Cc3cccc(F)c3)c2=O)c1	?	.	.	.	.	14.2%
O=C(N/N=C/c1ccc(F)cc1)c1c(O)c2ccccc2[nH]c1=O	-1.6%	0.5%	?	0.2%	-3.1%	.
O=C(O)Cc1ccc2sc(-c3ccccc3)nc2c1	19µM*	13.7%	?	8.0%	20.8%	21.2%
Cc1csc(NC(=O)CSc2nsc(SCC(=O)Nc3nc(C)cs3)c2C#N)n1	?	2.51µM*	?	?	1.58µM*	11.2µM*
COc1ccc(C(=O)NCc2nc(-c3cccc(C)c3)no2)cc1OC	-10.2%	.	.	.	.	5.1%
c1ccc(CN2CCN(c3cnc4ccccc4n3)CC2)cc1	19µM*	?	?	?	?	.

Assay outcomes from PubChem BioAssay.
